Screens (PubChem BioAssay)
RXFP1 agonist: activates the human relaxin receptor RXFP1 | Q9HBX9 | HEK293T-RXFP1 cAMP TR-FRET, 30 min; response scale: percent of porcine relaxin response, buffer zero | Potency, µM (doses to about 57.5 µM), hits mostly activators | 370,000 compounds, 0.3% hits; active = well fitted activation curve with a large enough effect; inconclusive = small, poorly fitted or top-dose-only effect; note: nearly all actives have a fitted effect of over 60% in size
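cAMP rise read by TR-FRET after 30 min, 37C compound exposure (up to 58 uM) in RXFP1-transfected HEK293 cells with Ro 20174 present. EC50 from Hill-equation fits, with 29 nM porcine relaxin as 100% and buffer as basal.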
ClpP mod: qHTS Assay for Activators of ClpP; ATP-dependent Clp protease proteolytic subunit (Bacillus subtilis (strain 168)), P80244; Potency, µM (series often up to 57.5 µM); 340,000 compounds, 1.9% hits; purified B. subtilis ClpP, FRET peptide cleavage, 20 min; active = well fitted falling curve with a large enough effect; inconclusive = small, poorly fitted or top-dose-only effect; inactive = no such curve, though single readings can be large or run the other way; note: the source files actives as falling curves though it sought activators and does not explain the sign; nearly all actives have a fitted effect of over 65% in size
Target sequence (P80244 whole entry, looked up): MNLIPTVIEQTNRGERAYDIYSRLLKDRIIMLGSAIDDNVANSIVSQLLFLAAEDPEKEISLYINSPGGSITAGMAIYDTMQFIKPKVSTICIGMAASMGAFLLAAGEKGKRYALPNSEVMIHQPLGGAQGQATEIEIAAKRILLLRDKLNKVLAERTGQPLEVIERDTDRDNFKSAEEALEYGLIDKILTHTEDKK
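Purified B. subtilis ClpP, 10 microg/mL final in Tris/HCl pH8 with KCl, BSA, glycerol and Tween-20, cleaved an Abz/nitrotyrosine-quenched decapeptide. Fluorescence (ex 320, em 430) was read at 0 and 20 min at room temperature. Delta was normalized to 5.8 microM ADEP and DMSO/no-enzyme controls.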
RXFP1 antagonist: RXFP1 (human) relaxin receptor antagonism; Q9HBX9; HEK293-RXFP1, relaxin-stimulated cAMP HTRF, 30 min; hits give low values; activity change, negative = inhibition, % at 57.5 µM; 350,000 compounds, 0.59% hits; AID 1259400;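 active = activity change of -60% or lower, but not beyond a set lower limit; inconclusive = change between -60% and -40%, or beyond the set limit; inactive = change above -40%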
gsp antagonist: antagonists of gsp mutant (McCune-Albright syndrome); Potency, µM (series often up to 76.9 µM), usual class: inhibitors; 340,000 compounds, 0.4% hits; gsp-mutant cells, cAMP HTRF, 30 min; calls by dose curve; cell line not stated here;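 note: intracellular cAMP measured with PDE inhibitor Ro 20-1724 present during compound exposure; nearly all actives have a fitted effect of over 65% in size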
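Measurement of cellular cAMP by homogeneous time-resolved fluorescence following a 30 min compound exposure at 37C. The PDE inhibitor […] was present throughout; the assay buffer was DPBS with 0.05% BSA and 0.005% Tween 20.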
pAkt inh: inhibitors of Akt phosphorylation; Neuro2A IGF-stimulated pAkt S473 HTRF, 20 min; hits give low values; activity change, % for hits at 50 µM; 360,000 compounds, 0.32% hits; in the data active = activity change below about -80%; inconclusive = mostly about -51% to -80%
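Neuro2A cells in DMEM with 0.5% FBS, overnight at 37 deg C, given compound at single 50 µM final, then IGF (6 nM final) for 20 min at 37 deg C. Lysed; phospho-Akt Ser473 by HTRF after 24 h, 665/615 ratio.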
gsp agonist: agonists of gsp mutant (McCune-Albright syndrome) | gsp mutant cells, cAMP HTRF, 30 min | Potency, µM (titrated, usually from 76.9 µM), hits mostly activators | 340,000 compounds, 0.13% hits | AID 624287; active = well fitted activation curve with a large enough effect; inconclusive = small, poorly fitted or top-dose-only effect, or another doubt; inactive = no such curve, though single readings can be large or run the other way; cell line not stated here;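 note: phosphodiesterase inhibitor Ro 20-1724 added with compounds to block cAMP breakdown; nearly all actives have a fitted effect of over 60% in size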
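Cells in DMEM/10% FBS with G418 were pretreated with compounds in DMSO plus […] (300 uM stock) for 30 min at 37C. cAMP was measured by HTRF (cAMP-d2 plus anti-cAMP antibody-K) after 30 min at room temperature.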
Hits are given with their value; . = inactive; ? = inconclusive; / = no result shown; ! = not active in a repeat; [ ] = another dose, or the depositor's remark. Shown are actives, neighbours in structure and some others; about 2.7% of the full set was active somewhere.

SMILES	RXFP1 agonist	ClpP mod	RXFP1 antagonist	gsp antagonist	pAkt inh	gsp agonist
Fc1ccc(CNc2nc(-c3ccco3)cc(C(F)(F)F)n2)cc1	.	25µM	.	.	.	.
COCCNc1cc(C)nc2cc(-c3ccc(C)cc3)nn12	.	/	.	.	.	.[15.4 µM]
COCCNC(=S)N(CCCN(C)C)Cc1cc2cc3c(cc2[nH]c1=O)OCCO3	.	.	.	50.1µM	.	?
COc1cc(C(=O)N2CCC(N3CCCCCC3)CC2)cc(OC)c1OC	/	.	.	.	-122%	.
CCn1c(=N)c(C(=O)NCC2CCCO2)cc2c(=O)n3cc(C)ccc3nc21 (configuration not stated)	?	.	/	/	/	/
Cc1nc(OCC(C)C)c2sc3nc4c(cc3c2n1)COC(C)(C)C4	.	/	-103	.	.	.[15.4 µM]
COc1ccc(-c2ccc(OC)cc2)cc1	.	.	.	.	.	.
COc1cccc(Nc2nc3ccccc3nc2NS(=O)(=O)c2cccs2)c1	.	?	.	14µM	.	.
COc1ccccc1NS(=O)(=O)c1cccc(NC(=O)Nc2ccc(Cl)cc2)c1	.	/	.	28µM	.	.
O=c1cc(CN2CCOCC2)c2ccccc2o1	/	.	/	/	.	/
CC(C)CNC(=O)c1ccccc1-c1ccccc1C(=O)O	.	.	.	.	.	.
CN(C)C(CNC(=O)c1cccc(S(=O)(=O)NCc2ccccc2)c1)c1ccccc1 (configuration not stated)	.	/	.	.	.	.[15.4 µM]
CCNC(=O)[C@@H]1CCCN1C(=O)[C@H](CCCN=C(N)N)NC(=O)[C@H](CC(C)C)NC(=O)CNC(=O)[C@H](Cc1ccc(O)cc1)NC(=O)[C@H](CO)NC(=O)[C@H](Cc1c[nH]c2ccccc12)NC(=O)[C@H](Cc1cnc[nH]1)NC(=O)[C@@H]1CCC(=O)N1	/	/	.	/	/	/
CCCCc1ccc(NC(=S)N2CCN(c3ncccn3)CC2)cc1	.	/	.	.	.	.[15.4 µM]
C=CCc1cccc2cc(C(=O)NC)c(=O)oc12	.	22µM	.	.	.	.
CCn1c2ccccc2c2cc(CN3CCN(Cc4ccc(OC)c(OC)c4)CC3)ccc21	.	?	.	/	/	/
CC1(C)Cc2c(sc3ncnc(NN)c23)CO1	12.6µM	.	.	.	.	?
COc1cc(C2Nc3ccccc3C(=O)N2Cc2ccco2)cc(OC)c1OC (configuration not stated)	/	.	/	/	/	/
Cn1nc(CC(=O)Nc2ccc3c(c2)CCC3)c2ccccc2c1=O	.	.	.	.	-126%	.
CCOC(=O)C1CCN(S(=O)(=O)c2ccc(-c3nc4ccccc4s3)s2)CC1	.	25.1µM	.	?	.	.
COc1cc2c(cc1OC)/C(=C/C(=O)N1CCOCC1)NC(C)(C)C2	.	13µM	.	.	.	?
COc1ccccc1NC(=O)C1CCCN(S(=O)(=O)c2ccc(-n3cnnn3)cc2)C1 (configuration not stated)	.	/	.	.	.	.
CCC(Sc1nnc(C)n2c1cc1occc12)C(=O)Nc1ccccc1OC (configuration not stated)	.	.	.	/	/	/
CC(C)CCC(CCNCc1ccccn1)c1ccc(Cl)cc1 (configuration not stated)	.	/	-69	.	.	.
COc1ccc(C(CCNC(C)c2ccccc2)c2ccc(F)cc2)cc1 (configuration not stated)	.	.	-65.7	.	.	.
SMILES	RXFP1 agonist	ClpP mod	RXFP1 antagonist	gsp antagonist	pAkt inh	gsp agonist
O=C(c1ccc(NC(=S)NCc2ccco2)cc1)N1CCOCC1	.	.	.	.	.	?
CCOC(=O)CSc1nc2sc(C)c(C)c2c(=O)n1C	.	.	.	.	.	.
Cc1cccc(NC(=O)c2oc3ccccc3c2NC(=O)Cc2coc3cc(C)cc(C)c23)c1	.	.	.	/	/	/
CSc1nnc(-c2sc3cc(C(F)(F)F)cnc3c2-c2ccccc2)n1C	.	32µM	.	.	.	.
Cc1ccc2[nH]c(=O)c3cc(C(=O)N(C)c4ccc(Br)cc4)sc3c2c1	.	?	/	/	/	/
COc1ccc2oc(C(=O)OCC(=O)N(CCC#N)c3ccccc3)c(C)c2c1	.	32µM	.	.	.	.
C=CCn1c(=O)c2ccc(C(=O)NCc3ccccc3)cc2n(Cc2ccc(Cl)cc2)c1=O	.	.	.	.	.	.
COC(=O)C1=C(C)NC2=C(C(=O)CCC2)C1c1cn(Cc2ccc(Cl)cc2Cl)nc1-c1ccccc1 (configuration not stated)	.	17.8µM	.	.	.	.
COc1cccc(N2CC(NC(=O)/C=C\c3ccc4c(c3)OCO4)CC2=O)c1 (configuration not stated)	.	.	.	/	/	/
Cc1cc(/C=C2/NC(=O)N(Cc3ccccc3F)C2=O)c(C)n1C(C)C	.	/	.	11µM	.	.[15.4 µM]
O=C(Nc1ccc(Cc2ccncc2)cc1)c1ccc(S(=O)(=O)N2CCCC2)cc1	.	/	-61	50µM	.	.
c1ccc(CNc2cnccn2)cc1	.	3.16µM	.	.	.	.
CCOC(=O)c1sc2nc(C)cc(C)c2c1N	.	28µM	.	.	.	.
CCc1ccc2oc(C(=O)NCc3ccc(S(N)(=O)=O)cc3)c(C)c2c1	.	/	-120.0	.	.	.
C=CCOc1cccc(CNCCCN2CCOCC2)c1	.	14µM	.	.	.	.[15.4 µM]
Cc1ccc(NC(=O)N2CCCC2C(=O)NCCc2ccccc2)cc1 (configuration not stated)	.	.	.	.	-121.3%	.
C=CCNc1ncnc2c1[nH]c1ccccc12	.	28.2µM	.	.	.	.
CC(=O)C1=C(C)NC(SCC(=O)c2ccc(Cl)cc2)=C(C#N)C1CC(C)C (configuration not stated)	?	25.1µM	.	.	.	.
COC(=O)c1[nH]c2ccc(Br)cc2c1NC(=O)CN1CCN(C2CCCCC2)CC1	.	.	-63	.	.	.
CN(C)CCCNC(=S)NCCNc1nc2cc3c(cc2cc1C#N)OCO3	.	.	.	.	.	.
CC(=O)ON(C(C)=O)c1ccc(/C=C2/C=Cc3ccccc32)cc1	/	.	/	/	/	/
O=C(CSc1nc2ccccc2c(=O)[nH]1)N1CCCCC1	.	.	/	.	.	.
COc1cccc(CNC(=O)c2cc3oc4ccccc4c3n2C)c1OC	.	25µM	.	.	.	.
FC(F)(F)c1cc(-c2cccs2)nc2ncnn12	.	/	.	.	.	.[15.4 µM]
CCCc1c(O)c2ccccc2[nH]c1=O	.	14µM	.	.	.	.
SMILES	RXFP1 agonist	ClpP mod	RXFP1 antagonist	gsp antagonist	pAkt inh	gsp agonist
Cc1cc(C)c2c(=O)cc(CSc3n[nH]c(C)n3)[nH]c2c1	.	.	.	/	/	/
Cc1cc2c(=O)oc(-c3ccc(F)cc3)nc2s1	.	.	.	.	.	.[15.4 µM]
Cc1c(C(=O)NC2CCCCC2C)oc2ccccc12 (configuration not stated)	.	.	.	7.08µM	.	?
CCOc1ccccc1NC(=O)c1csc(C)c1C	.	.	.	.	.	.
C=CCOc1ccccc1CNCCCN1CCOCC1	.	.	.	.	/	.
O=C(Nc1ccc(Cl)cc1)Nc1nnc(-c2ccncc2)s1	.	.	/	.	.	.
Cn1c(=O)c2c(ncn2CCC(=O)N/N=C/c2cccnc2)n(C)c1=O	16µM	.	.	.	.	.[15.4 µM]
c1ccc(N2N=C(c3cccs3)CC2c2ccco2)cc1 (configuration not stated)	.	16µM	.	.[15.4 µM]	.	?
